An excerpt weighted towards active compounds, which were near 11% of everything screened.
Sfp PPTase inh: qHTS Assay for Inhibitors of Bacillus subtilis Sfp phosphopantetheinyl transferase (PPTase); Biochemical Sfp PPTase activity, qHTS; Potency, µM, most hits filed as inhibitors; actives 3.5% (n = 310,000); 4'-phosphopantetheinyl transferase ffp (Bacillus subtilis), Q9F4F7;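 further: the enzyme is Sfp with the accession as filed and its product quenches rhodamine fluorescence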
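Step 1, compound plus 15 nM Sfp-PPTase, 15 min, room temperature. Step 2, add rhodamine-CoA (5 uM) and BHQ-2-YbbR (12.5 uM). Step 3, read 525/598 nm fluorescence at 0 and 30 min.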
Tau fibril FP: qHTS for Inhibitors of Tau Fibril Formation, Fluorescence Polarization | Microtubule-associated protein tau (Homo sapiens), P10636 | K18 P301L tau heparin fibrillization, Alexa594 FP, 6 h | Potency, µM (top dose mostly 57.7 µM), hits mostly inhibitors | actives 0.39% (n = 280,000); further: nearly all actives have a fitted effect of over 55% in size
Target sequence (P10636 561-689 P618L limits assumed): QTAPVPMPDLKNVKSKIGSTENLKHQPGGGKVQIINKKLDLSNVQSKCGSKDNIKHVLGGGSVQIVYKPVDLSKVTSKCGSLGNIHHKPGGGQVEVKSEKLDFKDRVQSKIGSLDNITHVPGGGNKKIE
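Recombinant K18 P301L […], labeled with Alexa 594 at 0.24 uM over 15 uM unlabeled; heparin inducer 20 uM final; 37 C, 6 hr; FP endpoint.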
Tau ThT inhib: qHTS for Inhibitors of Tau Fibril Formation, Thioflavin T Binding; Potency, µM (series often up to 57.4 µM), usual class: inhibitors; recombinant tau K18 P301L, heparin-induced fibrillization, ThT fluorescence; Microtubule-associated protein tau (Homo sapiens), P10636; actives 2.1% (n = 270,000); AID 1460, 2008; further: nearly all actives have a fitted effect of over 55% in size
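Aggregation was driven by heparin (20 uM final) acting on recombinant tau […] bearing P301L in 100 mM sodium acetate pH 7; fibrils were detected with Thioflavin T.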
Tau fluor cs: Counterscreen qHTS for Inhibitors of Tau Fibril Formation, Fluorescence Polarization. tau K18 P301L Alexa594 fluorescence, heparin fibrillization. Potency, µM (highest dose often 57.7 µM). actives 0.93% (n = 280,000); further: nearly all actives have a fitted effect of over 55% in size
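Human K18 P301L tau (15 uM unlabeled plus 0.24 uM Alexa 594-labeled, final) in 100 mM sodium acetate pH 7 was mixed with compound and 20 uM heparin and incubated 6 hr at 37 C.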
G9a block: qHTS Assay for Inhibitors of Histone Lysine Methyltransferase G9a; actives 8.8% (n = 350,000); Histone-lysine N-methyltransferase EHMT2 (Homo sapiens), Q96KQ7; Potency, µM (titrated, usually from 102 µM), usual class: inhibitors; G9a H3K9 monomethylation, AlphaScreen, 2 h; further: nearly all actives have a fitted effect of over 75% in size
Target sequence (Q96KQ7 913-1193 limits assumed): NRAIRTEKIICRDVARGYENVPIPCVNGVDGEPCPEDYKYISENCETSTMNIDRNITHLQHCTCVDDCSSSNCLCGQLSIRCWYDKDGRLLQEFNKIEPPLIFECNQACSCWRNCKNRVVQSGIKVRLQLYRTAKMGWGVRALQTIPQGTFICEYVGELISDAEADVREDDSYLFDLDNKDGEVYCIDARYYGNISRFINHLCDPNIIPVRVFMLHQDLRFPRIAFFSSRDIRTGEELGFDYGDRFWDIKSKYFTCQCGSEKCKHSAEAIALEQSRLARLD
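AlphaScreen read-out: biotin-H3K9 peptide (500 nM) methylation by 20 nM enzyme with 20 uM SAM, 2 h at room temperature after 15 min compound preincubation; anti-monomethyl H3K9 antibody plus donor/acceptor beads, 10 min dark.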
Coupling enz: qHTS Assay for Inhibitors of Fructose-1,6-bisphosphate Aldolase from Giardia Lamblia: Coupling assay counterscreen; AID 2472, 2010; actives 0.67% (n = 290,000); coupling enzyme system counterscreen, AmpLite Red fluorescence; activity change, negative = inhibition, % at 58.2 µM, hits read low; in the data active means activity change below about -30%
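Counterscreen of the coupled detection system alone, without aldolase: glyceraldehyde-3-phosphate coupling enzymes plus AmpLite Red readout. Compounds at 57.5 uM final, 10 min RT preincubation, 20 min RT reaction, fluorescence 525/598 nm.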
Tau fibril TEM: Transmission Electron Microscopy Assay for Inhibitors of Tau Fibrillization. shares compounds with Tau ThT inhib. fibril grade (0 = clumped fibrils, 4 = only tiny pieces) (no concentration beside the values). recombinant tau K18 P301L fibrillization, TEM grading; hits give high values. actives 70% (n = 45). AID 1719, 2009;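 active means compounds whose electron micrographs showed tau fibrils broken into shorter filaments or fragments, graded high on fibril breakup; inconclusive means micrographs gave an unclear fibril picture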
tau sediment: Sedimentation Assay for Inhibitors of Tau Fibrillization. shares compounds with Tau ThT inhib. recombinant tau K18 P301L (four-repeat tau fragment), sedimentation SDS-PAGE densitometry. inhibition, % at 100 µM. actives 50% (n = 110); in the data active means inhibition above about 40%; inconclusive means no clear call, values can overlap the other calls; inactive means below about 18%
Sfp PPTase conf: Confirmation qHTS Assay for Inhibitors of Bacillus subtilis Sfp phosphopantetheinyl transferase (PPTase); shares compounds with Sfp PPTase inh; Sfp PPTase enzymatic assay, qHTS titration; Potency, µM (titrated, usually from 114 µM), hits mostly inhibitors; actives 79% (n = 380); AID 2701, 2010
Target sequence (Q9F4F7 whole entry, looked up): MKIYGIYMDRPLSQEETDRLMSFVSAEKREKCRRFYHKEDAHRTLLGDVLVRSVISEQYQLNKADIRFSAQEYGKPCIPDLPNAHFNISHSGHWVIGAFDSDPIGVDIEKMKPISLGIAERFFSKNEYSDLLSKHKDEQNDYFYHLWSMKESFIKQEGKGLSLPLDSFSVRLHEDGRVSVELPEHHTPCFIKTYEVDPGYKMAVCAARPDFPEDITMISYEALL
Sfp gel assay: Gel-Based Assay for Inhibitors of Bacillus subtilis Sfp phosphopantetheinyl transferase (PPTase). AID 2707, 2010. actives 20% (n = 210). Potency, µM, actives largely listed as inhibitors. purified Sfp, gel-based phosphopantetheinylation read-out. shares compounds with Sfp PPTase inh;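 active means potency below 100 µM; inconclusive means dose-dependent response but potency above 100 µM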;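 further: potency is an IC50 for inhibitors of Sfp transfer activity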
Large screens that a line does not name were inactive (follow-up assays come after a bar, where shown); ! = not active in a repeat. Unless noted, the call rests on the fitted dose curve; in most records, active means well fitted curve in the direction sought with a large enough effect; inconclusive means small, poorly fitted or top-dose-only effect, or another doubt; inactive means no such curve, though single readings can be large; an effect the other way counts as inactive or inconclusive.

Cc1nc2cncnc2n(C2CC2)c1=O	none (no result: Tau fibril FP, Tau ThT inhib, Tau fluor cs)
CCOc1ccc(CNC(=O)c2cnc3sc(N(CC)CC)nn3c2=O)cc1OC	none (no result: Sfp PPTase inh, Coupling enz)
O=C1CC2(CCCC2)CC(=O)N1CCCCNCC1COc2ccccc2O1 (stereo not drawn)	Sfp PPTase inh inconclusive (no result: Coupling enz)
NC(=O)c1sc2nc(-c3ccco3)ccc2c1N	Sfp PPTase inh 5µM, Tau ThT inhib 6.3µM, Tau fluor cs inconclusive, G9a block inconclusive | Sfp PPTase conf 6.6µM | Sfp gel assay inactive
CC(C)C(C(=O)Nc1ncn[nH]1)N1C(=O)c2ccccc2C1=O (stereo not drawn)	G9a block inconclusive
CCOC(=O)c1nn(-c2ccccc2)c(=O)c2c(N)scc12	Sfp PPTase inh 13µM, Tau fibril FP inconclusive, Tau ThT inhib 8.9µM, Tau fluor cs inconclusive, G9a block 1.6µM, Coupling enz -45 | Tau fibril TEM 2 | tau sediment 73 | Sfp PPTase conf 19µM
Nc1c(C(=O)Nc2ccccc2F)sc2nc(-c3ccco3)ccc12	Sfp PPTase inh 4µM, Tau ThT inhib inconclusive, Tau fluor cs inconclusive, G9a block inconclusive | Sfp PPTase conf 1.7µM
COc1cccc(CNc2cccc3cccnc23)c1O	Sfp PPTase inh 4.5µM, Tau fibril FP inconclusive, Tau ThT inhib 28µM, Tau fluor cs inconclusive, G9a block inconclusive, Coupling enz -57 | Tau fibril TEM 2 | tau sediment inconclusive | Sfp PPTase conf 21µM | Sfp gel assay inactive
CCNc1nc(NC(C)CC)nc(Oc2ccc(OCC)nn2)n1 (stereo not drawn)	none
Nc1cc(-c2ccncc2)c[nH]c1=O	Sfp PPTase inh 6.3µM!, Tau fibril FP 2µM, Tau ThT inhib 1.4µM, Tau fluor cs inconclusive, G9a block 45µM!, Coupling enz -73 | Tau fibril TEM 3 | tau sediment 61 | Sfp PPTase conf 13µM | Sfp gel assay inconclusive
O=C(/C=C/c1cn(-c2ccccc2)nc1-c1cccnc1)c1ccco1	Tau ThT inhib inconclusive
CC(C)N(CCC(=O)c1ccc2ccccc2c1)Cc1ccccc1	Sfp PPTase inh 4µM, Tau ThT inhib inconclusive, G9a block 1.7µM | Sfp PPTase conf 15µM | Sfp gel assay inconclusive
CC1CCCCC1NC(=O)C1CCC(CNS(=O)(=O)c2cccc3cccnc23)CC1 (stereo not drawn)	none (no result: Tau fibril FP, Tau ThT inhib, Tau fluor cs, Coupling enz)
Cc1ccc(-n2cc(CNCCN3CCOC3=O)c(-c3cccc(C)c3)n2)cc1	Sfp PPTase inh 45µM, Tau ThT inhib inconclusive, G9a block 35µM | Sfp PPTase conf inactive | Sfp gel assay inactive
CCOc1ccccc1NC(=O)CCc1c(C)nc2cc(-c3ccccc3)nn2c1C	Tau ThT inhib inconclusive (no result: Sfp PPTase inh, Coupling enz)
Cc1ccc2nc(-c3ccccc3)cc(C(=O)N(C)CC(=O)Nc3ccccc3Br)c2c1	none (no result: Sfp PPTase inh, Tau fibril FP, Tau ThT inhib, Tau fluor cs, Coupling enz)
Cc1cc(C(F)(F)F)nn1Cc1ccc(C(=O)NCc2ccco2)o1	Sfp PPTase inh 0.89µM, Tau fibril FP inconclusive, Tau ThT inhib inconclusive, G9a block inconclusive | Sfp PPTase conf 47µM
CCOC(=O)c1sc2nc(-c3cccnc3)ccc2c1N	Tau ThT inhib inconclusive, Tau fluor cs inconclusive
O=C(CSc1ccccc1)N1CCCC(Nc2ccccc2)C1 (stereo not drawn)	none (no result: Tau fibril FP, Tau ThT inhib, Tau fluor cs)
c1csc(-c2nn3c(C4COc5ccccc5O4)nnc3s2)c1 (stereo not drawn)	Sfp PPTase inh 7.9µM, Tau ThT inhib inconclusive, G9a block 5µM | Sfp PPTase conf 24µM
O=C(CN1C(=O)CC(c2ccco2)Sc2ccccc21)NCC1CCCO1 (stereo not drawn)	Sfp PPTase inh 11µM, Tau fibril FP inconclusive, Tau ThT inhib inconclusive, G9a block 11µM | Sfp PPTase conf 7.4µM
O=C(/C=C/c1ccccc1)Nc1cccc(S(=O)(=O)Nc2ccccc2F)c1	Sfp PPTase inh 4µM, Tau fibril FP inconclusive, Tau ThT inhib inconclusive, Tau fluor cs inconclusive, G9a block 1.6µM | Sfp PPTase conf 3.7µM
COC(=O)c1c(NC(=O)COC(=O)c2ccc(Cl)cc2[N+](=O)[O-])sc2c1CCCCC2	Sfp PPTase inh 10µM | Sfp PPTase conf inconclusive
COc1ccc(-c2ccc(OC)c(C3C4C=CCCC4(C)C(=O)N3Cc3ccccc3)c2)cc1OC (stereo not drawn)	Sfp PPTase inh inconclusive (no result: Tau fibril FP, Tau ThT inhib, Tau fluor cs, G9a block)
CCOc1ccc2nc(SCC(=O)c3ccc(C)s3)sc2c1	Sfp PPTase inh 18µM, Tau ThT inhib inconclusive, Tau fluor cs inconclusive, G9a block inconclusive | Sfp PPTase conf inconclusive | Sfp gel assay inactive
CCOc1ccc(C(=O)Nc2cccc(NC(=O)c3ccco3)c2)cc1Cl	Tau fibril FP inconclusive (no result: Sfp PPTase inh, Coupling enz)
CCN(CC)CCNC(=O)c1c2c(nc3ccccc13)C(=O)N(C1CCCCC1)C2	none (no result: Sfp PPTase inh, Coupling enz)
COc1ccccc1NS(=O)(=O)c1cc(NC(=O)c2sccc2C)ccc1N1CCCC1	Sfp PPTase inh 2.8µM, Tau ThT inhib inconclusive, Tau fluor cs inconclusive, G9a block 3.5µM | Sfp PPTase conf 17µM
COc1cccc(NC(=O)c2ccc3nc(Cc4ccccc4)oc3c2)c1	Tau fibril FP inconclusive, Tau fluor cs inconclusive (no result: Sfp PPTase inh, Coupling enz)
COc1ccc(C(=O)NCCS(=O)(=O)N2CCOCC2)cc1	none (no result: Sfp PPTase inh, Tau fibril FP, Tau ThT inhib, Tau fluor cs, Coupling enz)
COc1ccc(-c2nc(N)c(C#N)c(-c3cccnc3)c2C)cc1	Tau ThT inhib inconclusive
c1ccc(OCc2nnc3sc(-c4cccs4)nn23)cc1	Sfp PPTase inh 10µM, Tau fibril FP inconclusive, Tau ThT inhib inconclusive, G9a block inconclusive | Sfp PPTase conf 9.4µM
COc1cc([N+](=O)[O-])cc(/C=N/NC(=O)C(O)(c2ccccc2)c2ccccc2)c1O	none (no result: Tau fibril FP, Tau ThT inhib, Tau fluor cs)
